# Test results from PubChem BioAssay AID1851 (National Center for Advancing Translational Sciences (NCATS), 2009).
# Several values for one entry are separate records, joined by “and”; a condition that tells them apart may be missing. Equal values may be shown once. Out of some 16,000 compounds screened, about 5,100 (32%) were called active. Roughly 25% stayed inconclusive and do not appear here. Calls follow the shape of the dose curve; as a rule, active = well fitted curve in the direction sought with a large enough effect; inconclusive = small, poorly fitted or top-dose-only effect, or effect the other way; inactive = no such curve, though single readings can be large or run the other way. The list shows a part of the results.
# Target: Cytochrome P450 3A4 (Homo sapiens) (UniProt P08684)
# Test: Cytochrome panel assay with activity outcomes
# Conditions: recombinant CYP, pro-luciferin dealkylation, luminescence, p450-cyp3a4; series mostly up to 57.1 µM; activity, negative = inhibition: at the top concentration
# % is scaled to controls: 0 for no effect and ±100 for the full control effect.
# Sequence of Cytochrome P450 3A4 (Homo sapiens) (P08684 whole entry, looked up): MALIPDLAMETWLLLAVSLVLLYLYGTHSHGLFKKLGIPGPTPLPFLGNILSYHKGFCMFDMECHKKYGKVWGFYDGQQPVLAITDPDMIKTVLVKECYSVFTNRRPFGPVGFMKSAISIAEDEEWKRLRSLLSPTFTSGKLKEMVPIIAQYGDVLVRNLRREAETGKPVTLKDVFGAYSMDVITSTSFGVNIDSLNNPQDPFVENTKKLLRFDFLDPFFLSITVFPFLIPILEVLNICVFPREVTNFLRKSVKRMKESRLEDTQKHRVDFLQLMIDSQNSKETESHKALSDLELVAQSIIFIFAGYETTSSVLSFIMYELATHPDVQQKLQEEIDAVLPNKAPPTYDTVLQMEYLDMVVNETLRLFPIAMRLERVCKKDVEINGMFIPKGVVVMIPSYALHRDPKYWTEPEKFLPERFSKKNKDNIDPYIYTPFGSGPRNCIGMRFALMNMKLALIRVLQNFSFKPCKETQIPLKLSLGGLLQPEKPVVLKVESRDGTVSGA
SMILES,"activity, negative = inhibition",AC50
COCn1c2ccccc2c2nnc(C(C)=O)nc21,7.63% [at 11.4 µM] (inactive) and -20.9% [at 11.4 µM] (inactive),–
Cc1ccc(C2=Nc3ccccc3S[C@@H](c3cccc([N+](=O)[O-])c3)C2)cc1,–,3.98 µM (active)
CCOC(=O)N/N=C1/C[C@@H](O)[C@@H](O)[C@@H]2[C@@H]3C(=O)N(C4CCCCC4)C(=O)[C@H]3CC[C@H]12,-24.5% [at 11.4 µM] (inactive),–
CCOC(=O)c1c2ccc(OCC(=O)N/N=C/c3ccc(Cl)cc3)cc2n2ccccc12,-26.7% [at 2.29 µM] (inactive),–
Clc1ccc2c(c1)C=Nc1c(NCc3ccccc3)ncnc1O2,0.142% (inactive),–
COc1nc(Oc2ccc(/C=N/O)cc2)nc(N(C)C)n1,-3.18% [at 2.29 µM] (inactive),–
CCn1c(SCC(=O)Nc2nc3ccc(C)cc3s2)nc2c(c1=O)SC(C)C2 (stereo unspecified),–,5.01 µM (active)
CN1CCc2c(sc3c2c(=O)n(-c2ccccc2)c2nncn32)C1,23.3% (inactive),–
C[N+](C)(C)CCCSc1nc2ccccc2[nH]1,4.86% [at 11.4 µM] (inactive),–
O=C1C2ON(c3ccccc3)C(c3ccncc3)C2C(=O)N1c1ccccc1 (stereo unspecified),–,14.1 µM (active)
O=C(Nc1ccccc1)c1cc(-c2ccccc2Cl)no1,-22.5% (inactive),–
CCC(C(=O)c1ccccc1)N(C(=O)c1ccccc1Cl)N1C(=O)C2C3C=CC(C3)C2C1=O (stereo unspecified),–,0.891 µM (active)
O=C(CSc1nnc2sc3ccccc3n12)NCc1ccco1,-18.1% [at 11.4 µM] (inactive),–
Cc1cc(=O)oc(C)c1C(=O)NCc1ccccn1,-10.8% (inactive),–
COc1ccccc1N1CCN(C(=O)/C=C/c2ccc3c(c2)OCO3)CC1,–,3.55 µM (active)
CCC(=O)OCC(=O)[C@@]1(OC(=O)CC)[C@H](C)C[C@@H]2[C@H]3CCC4=CC(=O)C=C[C@]4(C)[C@]3(Cl)[C@@H](O)C[C@@]21C,-13.1% [at 25.6 µM] (inactive),–
CC(C)Nc1nc(Oc2ccc(Cl)cc2)cc(C(F)(F)F)n1,–,inactive
CCC(C)NC(=O)c1c(C)cc(=O)oc1C (stereo unspecified),-6.83% (inactive),–
O=c1cnc2cnc(Oc3cccc(Cl)c3)nc2n1C1CC1,11.3% (inactive),–
CCN(CC)C(=O)c1sc2[nH]c(=S)n(-c3ccccc3)c(=O)c2c1C,-14.5% (inactive),–
O=c1c(-c2cc(F)cc(F)c2)nc2cnc(N3CCOCC3)nc2n1C[C@H]1CCCO1,6.88% (inactive),–
CC1=C(C(=O)OCc2ccccc2)C(c2cccnc2)c2c(n(C)c(=O)n(C)c2=O)N1 (stereo unspecified),–,11.2 µM (active)
CS(=O)(=O)Nc1cccc(-c2nc(Nc3ccccc3)c3ccccc3n2)c1,–,10 µM (active)
CCCCNC(=O)C1CCN(Cc2ccccn2)CC1,-14.9% (inactive),–
Clc1ccccc1-c1nc(NCc2cccs2)c2ccccc2n1,–,6.31 µM (active)
COc1ccc(N(CC(=O)NN=C2CCCC2)S(=O)(=O)c2ccccc2)cc1,–,2.82 µM (active)
